Compound activity from PubChem.
pPAFAH FP inh: pPAFAH (human) enzyme inhibition. Q13093. recombinant pPAFAH, FP-rhodamine probe fluorescence polarization. inhibition, % at 3.39 µM. hit rate 1.5% among 330,000;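 active = inhibition above the mean inhibition across the screen plus 3 SD, cut at about 25% in these data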;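 note: inhibitors block binding of the rhodamine activity-based probe so polarization drops; 0% = enzyme with DMSO and 100% = wells lacking pPAFAH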
Target sequence (Q13093 whole entry, looked up): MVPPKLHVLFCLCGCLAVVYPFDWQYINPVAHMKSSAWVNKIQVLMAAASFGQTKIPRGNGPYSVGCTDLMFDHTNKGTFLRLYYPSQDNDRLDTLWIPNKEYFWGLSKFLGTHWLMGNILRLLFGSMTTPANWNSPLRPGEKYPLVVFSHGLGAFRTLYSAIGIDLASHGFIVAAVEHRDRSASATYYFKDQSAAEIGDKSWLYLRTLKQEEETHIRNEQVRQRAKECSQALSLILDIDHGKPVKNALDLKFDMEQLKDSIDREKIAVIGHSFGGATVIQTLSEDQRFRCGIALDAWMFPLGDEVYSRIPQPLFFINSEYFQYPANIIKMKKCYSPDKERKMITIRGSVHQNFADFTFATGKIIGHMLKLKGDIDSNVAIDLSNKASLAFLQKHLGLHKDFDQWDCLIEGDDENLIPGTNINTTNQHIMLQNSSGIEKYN
PP5 inh: PP5 (human) phosphatase inhibition. purified PP5c, OMFP substrate fluorescence. P53041. hit rate 0.18% among 320,000. inhibition, % at 6.7 µM;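 active = inhibition above the campaign's mean inhibition across all tested compounds plus 3 SD, cut at about 9.5% in these data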;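 note: 0% = DMSO only and 100% = 100 µM cantharidin control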
PAFAH1B2 FP inh: PAFAH1B2 (human) inhibition; P68402; AID 492953; hit rate 1.2% among 340,000; recombinant PAFAH1B2, FP-rhodamine activity probe, fluorescence polarization; inhibition, % at 3.39 µM;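 active = inhibition above the mean of all tested compounds plus 3 SD, cut at about 24% in these data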;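 note: 0% = enzyme with DMSO and 100% = wells lacking PAFAH1B2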
PAFAH1B3 FP inh: inhibitors of human PAFAH1B3; hit rate 0.28% among 340,000; inhibition, % at 3.39 µM; recombinant PAFAH1B3, FP-rhodamine probe, fluorescence polarization; AID 492972;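 active = inhibition above the screen-wide average of all tested compounds plus 3 SD, cut at about 25% in these data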;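 note: 0% = enzyme with DMSO only and 100% = wells lacking PAFAH1B3 protein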
Target sequence (Q15102 whole entry, looked up): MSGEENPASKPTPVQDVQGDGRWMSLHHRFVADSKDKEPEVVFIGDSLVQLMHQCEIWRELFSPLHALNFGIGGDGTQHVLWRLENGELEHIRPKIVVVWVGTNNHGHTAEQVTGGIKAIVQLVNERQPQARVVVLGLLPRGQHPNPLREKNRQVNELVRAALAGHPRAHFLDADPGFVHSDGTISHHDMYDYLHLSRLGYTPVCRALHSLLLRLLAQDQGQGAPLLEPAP
CTSL1 counter: counter-screen for PFM18AAP inhibitors: inhibitors of F. hepatica cathepsin L1; recombinant F. hepatica cathepsin L1, Z-Leu-Arg-MCA fluorescence; hit rate 0.49% among 300,000; inhibition, % at 5.96 µM;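 active = inhibition above the mean of all tested compounds plus 3 SD, set per screening campaign, cut at about 17% in these data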;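 note: 0% = plate median of test compound wells and 100% = 1 µM Z-Phe-Ala-diazomethylketone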
PAFAH2 inh: PAFAH2 (human) inhibition. AID 492956. hit rate 0.99% among 340,000. recombinant PAFAH2, FP-rhodamine activity probe, fluorescence polarization. inhibition, % at 3.39 µM;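 active = inhibition above the mean over all tested compounds plus 3 SD, cut at about 30% in these data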;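 note: inhibitors block probe labeling of enzyme so polarization drops; 0% = enzyme with DMSO and 100% = wells lacking PAFAH2 protein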
An asterisk follows results filed as active; · = not tested or not shown. Hits are enriched below; roughly 3% of the tested compounds scored in any of these assays.

SMILES | pPAFAH FP inh | PP5 inh | PAFAH1B2 FP inh | PAFAH1B3 FP inh | CTSL1 counter | PAFAH2 inh
CCOC(=O)Cc1csc(SCC(=O)NC2CCCC2)n1 | · | · | -0.2 | 0.2 | · | 5.0
O=S(=O)(Cc1ccccc1)NCCc1cccc(Cl)c1 | · | · | 8.4 | 9.1 | · | 4.6
COc1ccc(C)cc1NC(=O)c1ccc2c(O)c(S(=O)(=O)c3ccccc3)c(=O)[nH]c2c1 | 0.1 | 0.7 | 3.7 | 5.6 | -2.2 | 5.1
COc1cc(/C=C2\SC(=O)N(c3cccc(Cl)c3)C2=O)cc([N+](=O)[O-])c1O | · | · | 3.1 | 15.3 | · | 52.5*
Cc1[nH]nc(-c2ccc(O)cc2O)c1Oc1ccccc1 | 1.7 | 4.1 | 27.2* | 4.8 | -3.2 | 0.9
COCCN(C(=O)COC(=O)CCC(=O)c1cccs1)c1c(N)n(Cc2ccccc2)c(=O)[nH]c1=O | 1.2 | 0.5 | 2.5 | 5.8 | -34.0 | -11.1
O=C(NCC1CCCO1)c1cccc(S(=O)(=O)Nc2ccc(F)cc2)c1 (configuration not stated) | 24.8* | -0.3 | 7.1 | 9.1 | · | 1.1
Cn1cc(C(CC(=O)O)C(=O)O)c2ccccc21 (configuration not stated) | 2.3 | 0.9 | 5.2 | 15.6 | 0.1 | -3.7
CC(=O)Nc1ccc(S(=O)(=O)Nc2ccccc2C(=O)N2CCCCC2)cc1 | -2.5 | 0.7 | 1.8 | 6.1 | -1.2 | -12.7
Cc1ccc(C2CC(=O)NC(SCc3ccccc3)=C2C#N)cc1 (configuration not stated) | 30.1* | 3.0 | 7.9 | 4.7 | 2.8 | 0.1
COc1ccc(CCNc2ncnc3cc(OC)c(OC)cc23)cc1OC | · | · | 5.4 | 7.9 | · | 6.9
CC1(C)Cc2c(C#N)c(N3CCN(C(=O)c4ccccc4Cl)CC3)nc(-c3ccco3)c2CS1 | 34.4* | 3.6 | 3.9 | 5.2 | -1.6 | 9.6
Cc1ccc(S(=O)(=O)N2CCOCC2)cc1C(=O)N1CCC(Cc2ccccc2)CC1 | 2.5 | 3.2 | 14.8 | 16.0 | -1.4 | 6.6
O=[N+]([O-])c1cc(Cl)cc(/C=N/NC(=S)Nc2ccc(S(=O)(=O)N3CCOCC3)cc2)c1O | 51.9* | 3.1 | 37.2* | 22.7 | -3.7 | 41.9*
O=C(COC(=O)Cn1[nH]c(=O)c2ccccc2c1=O)NNC(=O)c1ccccc1 | -0.9 | 0.5 | 2.1 | -3.8 | · | 4.8
Cn1cccc1C(=O)NC(=O)COC(=O)c1ccc(S(C)(=O)=O)cc1 | 2.5 | · | 2.4 | 8.1 | · | -0.8
CCCCCCCCNC(=O)CC(NS(=O)(=O)c1ccc(NC(C)=O)cc1)C(C)C (configuration not stated) | 31.7* | 2.9 | 7.1 | 13.2 | 0.3 | 1.5
CCOc1cc(/C=C(/C#N)c2ccc(F)cc2)ccc1OCc1ccc(C(=O)O)o1 | 9.5 | 3.9 | 31.9* | -1.0 | 7.4 | -5.1
N#Cc1nc(N2CCCC2)nc(N2CCCC2)n1 | 6.1 | -1.7 | 6.4 | -2.1 | 56.0* | -2.2
c1ccc(-c2csc3ncnc(NCC4COc5ccccc5O4)c23)cc1 (configuration not stated) | 33.5* | 2.1 | 4.9 | 5.9 | -2.0 | -2.5
O=c1oc(Cl)c(Cl)c2ccccc12 | 2.4 | 2.7 | 0.2 | 16.3 | -2.3 | 34.8*
COCCN(C(=O)CC(C)(C)C)c1nnc(-c2cccnc2)s1 | -1.2 | 3.3 | 1.4 | 2.2 | -1.6 | 2.0
Cc1c(C(C)(C)O)[nH]c2cc(C(F)(F)F)ccc12 | 0.9 | 1.9 | 7.3 | 1.1 | -3.9 | 1.9
COc1ccc2oc(=O)c(-c3csc(Nc4cccc(O)c4)n3)cc2c1 | 23.3 | 8.2 | 39.6* | 29.0* | 7.5 | -2.1
CC(NCCS(=O)(=O)c1ccc(Cl)cc1)c1cccc(Cl)c1 (configuration not stated) | 6.4 | -0.5 | 24.2* | 13.4 | 1.2 | 6.8
SMILES | pPAFAH FP inh | PP5 inh | PAFAH1B2 FP inh | PAFAH1B3 FP inh | CTSL1 counter | PAFAH2 inh
CC(C)(C)NC(=O)[C@@H]1CN(Cc2cccnc2)CCN1C[C@@H](O)C[C@@H](Cc1ccccc1)C(=O)N[C@H]1c2ccccc2C[C@H]1O | 0.6 | -2.2 | -0.2 | 15.4 | -0.4 | 5.3
Cn1c(SCC(=O)c2ccc(-c3ccccc3)cc2)nnc1-c1ccco1 | 30.0* | -0.2 | 4.4 | 3.0 | -3.8 | 5.1
Cc1ccnc(NCc2ccc(Br)cc2)c1 | 8.3 | 0.2 | 26.8* | 8.6 | -4.8 | 3.3
COc1cccc2c1C(=O)c1c(O)c3c(c(O)c1C2=O)C[C@@](O)(C(C)=O)C[C@@H]3O[C@H]1C[C@H](N)[C@H](O)[C@H](C)O1 | · | · | 51.0* | 37.2* | · | 54.1*
Cc1cc(/C=C2/SC(=S)N(c3ccc([N+](=O)[O-])cc3)C2=O)c(C)n1-c1cccnc1 | 6.6 | -1.7 | 2.1 | 10.3 | 2.9 | 10.9
Cc1cc(C)cc(CSc2ccc(S(=O)(=O)N3CCCC3)cn2)c1 | 5.3 | 4.5 | 0.9 | 10.0 | · | -2.5
CCOC(=O)CNc1nc(Cl)nc(N2CCCCC2)n1 | 4.4 | 0.6 | -0.4 | 2.1 | 0.6 | -7.4
CC(C)N(Cc1nnc(-c2ccc(Cl)cc2)o1)C(=O)c1cc2ccccc2o1 | 4.2 | 0.1 | 8.0 | 5.5 | · | 8.1
COc1ccccc1OCC(=O)NCC1CCCCC1 | 3.6 | 0.7 | 4.3 | 4.5 | -1.8 | -4.4
Cc1ccc(C)n1-c1sc2c(c1C(=O)O)CCCC2 | 25.5* | 1.5 | 2.5 | -2.4 | -5.8 | 16.5
CC(O)(CS(=O)(=O)Cc1cccc(C(F)(F)F)c1)C(=O)Nc1cccc(C(F)(F)F)c1 (configuration not stated) | 1.6 | 3.0 | 38.5* | -3.2 | 0.6 | -7.3
CCN(CC)C(=O)C1CCCN(C(=O)c2cc(COc3cccc(OC)c3)on2)C1 (configuration not stated) | -5.3 | 3.3 | -0.6 | -3.6 | -1.9 | -3.4
COC(CNS(=O)(=O)c1ccc(S(=O)(=O)NC2CC2)cc1)OC | · | · | 2.2 | 9.8 | · | -0.2
CCOC(=O)C(C(=O)OCC)N(C#N)c1nc(SC)nc(N(C)C)n1 | -10.4 | -6.2 | 3.2 | -4.3 | 85.6* | 0.3
COc1ccc(NC(=O)COC(C)=O)cc1Cl | 2.3 | -0.9 | -3.5 | 7.4 | -3.8 | -2.1
O=C1C=C(c2ccc(C(=O)O)c(Cl)c2)C[C@@H](c2ccc3c(c2)OCO3)C1 | 6.0 | · | 8.1 | 12.9 | · | 4.5
N#CCCn1cc(/C=N/NC(N)=S)c(-c2ccc(-c3ccccc3)cc2)n1 | 11.7 | 1.5 | -2.9 | 1.8 | 29.2* | -4.2
O=C(OCc1ccccc1Cl)c1cccnc1Cl | 10.0 | 1.5 | 3.6 | -0.5 | 0.4 | 0.3
CCN(CC(=O)NC(C)(C)C)C(=O)COc1c(Cl)cc(Cl)c2ccc(C)nc12 | 1.8 | 1.7 | 6.9 | 13.1 | 5.7 | 2.1
O=C(COC(=O)c1ccc2ccccc2c1)Nc1ncc(C(F)(F)F)cc1Cl | 12.8 | 1.9 | -5.3 | 6.1 | -2.2 | 9.5
